# Data as given in paper PMC7862700, “An all-to-all approach to the identification of sequence-specific readers for epigenetic DNA modifications on cytosine”.
# Key:
# Assay in all cases: DAPPL (digital affinity profiling via proximity ligation, sequencing); 10 mM Tris-HCl pH 7.5, 50 mM NaCl, 1 mM DTT, 4% glycerol, room temperature, 30 min; GST-TFs on glutathione beads, 16-mer random dsDNA library, 0.1% formaldehyde crosslink after washing; high values mean tight binding
# FEV = target: T1, FEV (Homo sapiens, UniProt Q99581 1-238); details: protein: recombinant; tags: N-terminal GST; dsDNA, one strand shown
# T1 sequence: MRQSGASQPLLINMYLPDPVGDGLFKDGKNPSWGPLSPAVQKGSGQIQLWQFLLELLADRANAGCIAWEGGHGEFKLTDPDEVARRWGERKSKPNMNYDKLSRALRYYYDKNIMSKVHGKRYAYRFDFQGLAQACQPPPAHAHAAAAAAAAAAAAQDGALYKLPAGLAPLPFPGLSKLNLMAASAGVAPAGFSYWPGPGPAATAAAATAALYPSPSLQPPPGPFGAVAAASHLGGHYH
# Summary of the method: (§1)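 Binding signal is each hexamer's read frequency for a factor divided by its frequency in the tag-only sample. The factors were GST-fused human transcription factors from yeast, captured on glutathione beads, DNA-barcoded and pooled with that sample. Pools were incubated with 200 nmole of a random double-stranded 16-mer DNA library in Tris/NaCl/DTT/glycerol buffer at room temperature for 30 min, then washed, crosslinked with 0.1% formaldehyde, proximity-ligated with BsaI/T4 ligase (1 h, 37 °C), PCR-amplified and sequenced on an Illumina NextSeq500.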
# ETV5 = ETV5 (Homo sapiens, UniProt P41161 1-510); details: protein: recombinant; tags: N-terminal GST; dsDNA, one strand shown
# Summary of the method: as §1
# HSF1 = HSF1 (Homo sapiens, UniProt Q00613 1-529); details: protein: recombinant; tags: N-terminal GST; chain copies: 3; dsDNA, one strand shown
# Summary of the method: as §1
# SPIC = target: T2, SPIC (Homo sapiens, UniProt Q8N5J4 1-248); details: protein: recombinant; tags: N-terminal GST; dsDNA, one strand shown
# T2 sequence: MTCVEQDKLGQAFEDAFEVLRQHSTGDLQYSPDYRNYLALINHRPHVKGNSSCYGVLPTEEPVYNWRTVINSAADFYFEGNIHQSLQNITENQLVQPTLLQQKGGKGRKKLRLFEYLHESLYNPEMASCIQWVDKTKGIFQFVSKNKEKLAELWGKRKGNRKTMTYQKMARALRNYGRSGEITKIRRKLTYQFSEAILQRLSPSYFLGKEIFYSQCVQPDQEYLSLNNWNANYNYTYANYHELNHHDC
# Summary of the method: as §1
# ELF4 = ELF4 (Homo sapiens, UniProt Q99607 1-663); details: protein: recombinant; tags: N-terminal GST; dsDNA, one strand shown
# Summary of the method: as §1
# ELK4 = target: T3, ELK4 (Homo sapiens, UniProt P28324-2 1-405); details: protein: recombinant; tags: N-terminal GST; dsDNA, one strand shown
# T3 sequence: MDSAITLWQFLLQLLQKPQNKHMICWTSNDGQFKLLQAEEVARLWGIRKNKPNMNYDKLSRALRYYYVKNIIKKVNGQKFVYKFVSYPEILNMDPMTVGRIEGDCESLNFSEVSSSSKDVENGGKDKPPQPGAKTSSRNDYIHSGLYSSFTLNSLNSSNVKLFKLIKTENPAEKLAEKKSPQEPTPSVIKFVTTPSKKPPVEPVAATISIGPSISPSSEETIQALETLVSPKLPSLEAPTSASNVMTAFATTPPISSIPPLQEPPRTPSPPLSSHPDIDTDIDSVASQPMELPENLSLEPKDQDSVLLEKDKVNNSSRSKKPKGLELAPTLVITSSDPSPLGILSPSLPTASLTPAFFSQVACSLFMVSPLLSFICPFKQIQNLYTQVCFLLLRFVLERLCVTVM
# Summary of the method: as §1
# ETV2 = target: T4, ETV2 (Homo sapiens, UniProt O00321 1-342); details: protein: recombinant; tags: N-terminal GST; dsDNA, one strand shown
# T4 sequence: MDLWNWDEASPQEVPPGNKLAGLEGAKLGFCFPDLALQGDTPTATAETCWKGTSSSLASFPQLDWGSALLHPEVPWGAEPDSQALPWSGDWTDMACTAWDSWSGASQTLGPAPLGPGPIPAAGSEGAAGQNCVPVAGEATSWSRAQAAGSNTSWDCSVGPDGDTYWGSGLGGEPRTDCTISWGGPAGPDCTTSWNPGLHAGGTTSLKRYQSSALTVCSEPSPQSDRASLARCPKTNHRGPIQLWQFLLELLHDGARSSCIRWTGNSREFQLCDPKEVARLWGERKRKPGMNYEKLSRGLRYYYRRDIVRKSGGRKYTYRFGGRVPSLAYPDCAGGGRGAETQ
# Summary of the method: as §1
# ELF3 = target: T5, ELF3 (Homo sapiens, UniProt P78545 1-371); details: protein: recombinant; tags: N-terminal GST; dsDNA, one strand shown
# T5 sequence: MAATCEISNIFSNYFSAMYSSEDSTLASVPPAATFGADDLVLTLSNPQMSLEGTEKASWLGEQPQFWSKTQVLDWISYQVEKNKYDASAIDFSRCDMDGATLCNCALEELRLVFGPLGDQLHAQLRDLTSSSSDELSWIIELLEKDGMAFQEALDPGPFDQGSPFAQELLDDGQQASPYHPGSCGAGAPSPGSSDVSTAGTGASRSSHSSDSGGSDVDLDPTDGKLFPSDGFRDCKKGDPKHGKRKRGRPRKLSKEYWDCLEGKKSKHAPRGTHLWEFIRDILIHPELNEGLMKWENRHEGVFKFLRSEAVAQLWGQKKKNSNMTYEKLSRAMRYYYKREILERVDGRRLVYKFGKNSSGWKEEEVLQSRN
# Summary of the method: as §1
# CRX = CRX (Homo sapiens, UniProt O43186 1-299); details: protein: recombinant; tags: N-terminal GST; dsDNA, one strand shown
# Summary of the method: as §1
# ETV1 = ETV1 (Homo sapiens, UniProt P50549 1-477); details: protein: recombinant; tags: N-terminal GST; dsDNA, one strand shown
# Summary of the method: as §1
# ERF = target: T6, ERF (Homo sapiens, UniProt P50548 1-548); details: protein: recombinant; tags: N-terminal GST; dsDNA, one strand shown
# T6 sequence: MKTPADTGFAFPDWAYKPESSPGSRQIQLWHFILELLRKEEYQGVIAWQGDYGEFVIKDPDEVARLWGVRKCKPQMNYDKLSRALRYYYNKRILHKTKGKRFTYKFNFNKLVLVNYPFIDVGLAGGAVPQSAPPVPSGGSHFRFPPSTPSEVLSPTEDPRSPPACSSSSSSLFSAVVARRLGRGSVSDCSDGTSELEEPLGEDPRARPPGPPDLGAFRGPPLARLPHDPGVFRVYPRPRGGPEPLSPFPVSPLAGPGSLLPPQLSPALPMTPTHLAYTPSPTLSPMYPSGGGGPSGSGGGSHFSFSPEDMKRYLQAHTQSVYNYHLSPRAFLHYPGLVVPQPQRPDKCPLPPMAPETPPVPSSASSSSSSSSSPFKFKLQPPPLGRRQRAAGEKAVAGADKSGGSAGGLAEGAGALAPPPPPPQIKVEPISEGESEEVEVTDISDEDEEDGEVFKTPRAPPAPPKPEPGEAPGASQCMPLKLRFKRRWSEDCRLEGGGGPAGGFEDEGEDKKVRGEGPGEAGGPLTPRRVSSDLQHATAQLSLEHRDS
# Summary of the method: as §1
# ETV3L = target: T7, ETV3L (Homo sapiens, UniProt Q6ZN32 1-361); details: protein: recombinant; tags: N-terminal GST; dsDNA, one strand shown
# T7 sequence: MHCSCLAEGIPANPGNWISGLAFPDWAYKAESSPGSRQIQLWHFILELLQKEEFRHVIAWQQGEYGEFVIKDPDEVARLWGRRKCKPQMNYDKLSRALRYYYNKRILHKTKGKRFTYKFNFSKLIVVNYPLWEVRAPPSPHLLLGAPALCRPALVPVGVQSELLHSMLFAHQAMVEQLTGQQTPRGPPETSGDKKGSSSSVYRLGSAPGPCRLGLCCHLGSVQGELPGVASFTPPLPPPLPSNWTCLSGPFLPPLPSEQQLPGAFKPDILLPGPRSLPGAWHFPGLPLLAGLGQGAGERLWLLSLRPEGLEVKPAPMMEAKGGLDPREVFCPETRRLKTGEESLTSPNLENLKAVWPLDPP
# Summary of the method: as §1
# ETS2 = target: T8, ETS2 (Homo sapiens, UniProt P15036 1-469); details: protein: recombinant; tags: N-terminal GST; dsDNA, one strand shown
# T8 sequence: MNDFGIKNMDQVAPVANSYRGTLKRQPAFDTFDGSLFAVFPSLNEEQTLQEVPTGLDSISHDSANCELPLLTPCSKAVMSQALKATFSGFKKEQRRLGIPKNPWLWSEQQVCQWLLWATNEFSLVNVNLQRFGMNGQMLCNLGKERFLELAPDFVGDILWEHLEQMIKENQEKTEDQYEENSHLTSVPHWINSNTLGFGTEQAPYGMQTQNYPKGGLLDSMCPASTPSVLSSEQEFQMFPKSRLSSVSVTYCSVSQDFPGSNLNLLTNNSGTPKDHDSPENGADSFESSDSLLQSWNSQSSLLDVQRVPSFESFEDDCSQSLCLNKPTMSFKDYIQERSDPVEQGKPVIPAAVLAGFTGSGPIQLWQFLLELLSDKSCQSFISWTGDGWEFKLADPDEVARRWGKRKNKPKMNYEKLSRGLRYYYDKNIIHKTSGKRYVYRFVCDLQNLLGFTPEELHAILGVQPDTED
# Summary of the method: as §1
# SPDEF = target: T9, SPDEF (Homo sapiens, UniProt O95238 1-335); details: protein: recombinant; tags: N-terminal GST; dsDNA, one strand shown
# T9 sequence: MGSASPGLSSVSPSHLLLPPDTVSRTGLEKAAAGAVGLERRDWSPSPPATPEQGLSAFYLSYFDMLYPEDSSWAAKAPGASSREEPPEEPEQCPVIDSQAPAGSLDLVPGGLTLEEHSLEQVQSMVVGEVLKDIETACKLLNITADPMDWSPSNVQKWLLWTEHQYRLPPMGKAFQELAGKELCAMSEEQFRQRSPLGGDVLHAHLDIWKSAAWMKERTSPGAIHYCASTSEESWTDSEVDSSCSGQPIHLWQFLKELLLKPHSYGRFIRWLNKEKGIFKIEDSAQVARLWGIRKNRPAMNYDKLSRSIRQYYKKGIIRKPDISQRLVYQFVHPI
# Summary of the method: as §1
# ETV7 = target: T10, ETV7 (Homo sapiens, UniProt Q9Y603 1-341); details: protein: recombinant; tags: N-terminal GST; dsDNA, one strand shown
# T10 sequence: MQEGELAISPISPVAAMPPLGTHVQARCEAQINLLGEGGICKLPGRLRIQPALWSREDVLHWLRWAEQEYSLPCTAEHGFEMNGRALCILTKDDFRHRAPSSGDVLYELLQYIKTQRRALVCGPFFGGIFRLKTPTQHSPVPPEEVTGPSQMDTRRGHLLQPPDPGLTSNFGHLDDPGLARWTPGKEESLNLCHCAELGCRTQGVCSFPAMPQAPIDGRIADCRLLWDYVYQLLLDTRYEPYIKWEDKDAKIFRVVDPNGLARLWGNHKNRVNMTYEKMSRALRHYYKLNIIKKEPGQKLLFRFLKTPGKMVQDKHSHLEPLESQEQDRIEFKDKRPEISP
# Summary of the method: as §1
# ELF5 = target: T11, ELF5 (Homo sapiens, UniProt Q9UKW6-2 1-255); details: protein: recombinant; tags: N-terminal GST; dsDNA, one strand shown
# T11 sequence: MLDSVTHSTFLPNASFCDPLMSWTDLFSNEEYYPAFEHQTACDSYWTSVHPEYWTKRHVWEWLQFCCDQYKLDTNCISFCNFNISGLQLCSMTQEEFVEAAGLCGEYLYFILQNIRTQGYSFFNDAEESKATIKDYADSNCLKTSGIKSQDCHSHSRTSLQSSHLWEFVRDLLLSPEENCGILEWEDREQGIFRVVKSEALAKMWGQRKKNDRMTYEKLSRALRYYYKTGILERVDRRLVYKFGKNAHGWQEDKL
# Summary of the method: as §1
# ETV3 = target: T12, ETV3 (Homo sapiens, UniProt P41162-2 1-143); details: protein: recombinant; tags: N-terminal GST; dsDNA, one strand shown
# T12 sequence: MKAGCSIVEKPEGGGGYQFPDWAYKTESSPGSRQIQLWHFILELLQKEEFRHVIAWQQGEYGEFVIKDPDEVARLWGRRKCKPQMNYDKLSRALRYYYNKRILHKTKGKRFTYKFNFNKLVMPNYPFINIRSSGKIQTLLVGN
# Summary of the method: as §1
# ETV6 = ETV6 (Homo sapiens, UniProt P41212 1-452); details: protein: recombinant; tags: N-terminal GST; dsDNA, one strand shown
# Summary of the method: as §1
# Sequence of ETV1 (P50549 whole entry): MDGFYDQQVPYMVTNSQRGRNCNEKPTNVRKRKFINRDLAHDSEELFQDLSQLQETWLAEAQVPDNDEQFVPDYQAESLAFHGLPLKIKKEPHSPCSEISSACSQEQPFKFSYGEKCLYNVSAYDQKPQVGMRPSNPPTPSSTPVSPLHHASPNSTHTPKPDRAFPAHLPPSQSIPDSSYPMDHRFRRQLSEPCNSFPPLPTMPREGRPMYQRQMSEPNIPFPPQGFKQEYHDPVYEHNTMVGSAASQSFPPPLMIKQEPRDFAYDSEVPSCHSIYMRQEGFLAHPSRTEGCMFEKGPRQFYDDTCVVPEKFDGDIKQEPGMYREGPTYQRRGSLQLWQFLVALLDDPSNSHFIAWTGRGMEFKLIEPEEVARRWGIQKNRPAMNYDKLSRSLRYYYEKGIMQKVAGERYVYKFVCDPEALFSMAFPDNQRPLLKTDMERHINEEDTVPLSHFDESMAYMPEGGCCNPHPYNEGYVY
# Sequence of HSF1 (Q00613 whole entry): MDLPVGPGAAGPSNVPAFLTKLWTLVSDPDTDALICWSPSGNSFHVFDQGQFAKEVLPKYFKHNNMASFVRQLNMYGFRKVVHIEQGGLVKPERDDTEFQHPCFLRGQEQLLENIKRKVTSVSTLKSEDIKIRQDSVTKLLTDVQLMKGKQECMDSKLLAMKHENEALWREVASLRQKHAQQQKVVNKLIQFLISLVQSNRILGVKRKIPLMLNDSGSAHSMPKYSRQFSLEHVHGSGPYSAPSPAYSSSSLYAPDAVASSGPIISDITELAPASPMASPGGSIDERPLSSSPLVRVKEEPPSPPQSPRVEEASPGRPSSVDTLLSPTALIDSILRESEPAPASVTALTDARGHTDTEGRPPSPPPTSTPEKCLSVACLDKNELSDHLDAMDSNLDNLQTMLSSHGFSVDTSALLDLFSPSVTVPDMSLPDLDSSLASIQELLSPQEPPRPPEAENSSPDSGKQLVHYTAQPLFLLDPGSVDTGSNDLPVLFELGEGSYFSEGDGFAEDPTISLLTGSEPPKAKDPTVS
# Sequence of CRX (O43186 whole entry): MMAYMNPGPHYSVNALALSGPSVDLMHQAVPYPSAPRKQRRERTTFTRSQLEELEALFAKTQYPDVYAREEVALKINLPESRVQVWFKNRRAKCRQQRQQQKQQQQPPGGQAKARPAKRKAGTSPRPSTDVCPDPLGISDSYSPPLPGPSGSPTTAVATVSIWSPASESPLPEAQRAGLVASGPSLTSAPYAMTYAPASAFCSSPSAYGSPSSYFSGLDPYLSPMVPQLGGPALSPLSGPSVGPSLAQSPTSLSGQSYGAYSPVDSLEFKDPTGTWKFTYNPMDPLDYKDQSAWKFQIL
# Sequence of ELF4 (Q99607 whole entry): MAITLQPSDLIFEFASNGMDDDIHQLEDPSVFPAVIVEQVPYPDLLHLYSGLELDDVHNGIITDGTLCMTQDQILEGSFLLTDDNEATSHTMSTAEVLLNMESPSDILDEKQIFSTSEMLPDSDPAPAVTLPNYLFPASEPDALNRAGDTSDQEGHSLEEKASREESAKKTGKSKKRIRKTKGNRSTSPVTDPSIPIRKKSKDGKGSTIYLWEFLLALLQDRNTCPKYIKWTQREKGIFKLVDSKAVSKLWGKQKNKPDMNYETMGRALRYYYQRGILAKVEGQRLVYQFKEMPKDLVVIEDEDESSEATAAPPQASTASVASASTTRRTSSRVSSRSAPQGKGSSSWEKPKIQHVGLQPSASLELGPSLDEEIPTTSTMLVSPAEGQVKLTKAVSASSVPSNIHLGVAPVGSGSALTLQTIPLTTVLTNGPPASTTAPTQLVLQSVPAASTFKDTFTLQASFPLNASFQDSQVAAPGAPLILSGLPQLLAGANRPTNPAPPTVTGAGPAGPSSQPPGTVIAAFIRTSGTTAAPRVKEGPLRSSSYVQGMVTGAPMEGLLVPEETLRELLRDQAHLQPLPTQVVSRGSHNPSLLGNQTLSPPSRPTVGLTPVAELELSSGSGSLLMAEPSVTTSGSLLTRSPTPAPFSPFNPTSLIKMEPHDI
# Sequence of ETV5 (P41161 whole entry): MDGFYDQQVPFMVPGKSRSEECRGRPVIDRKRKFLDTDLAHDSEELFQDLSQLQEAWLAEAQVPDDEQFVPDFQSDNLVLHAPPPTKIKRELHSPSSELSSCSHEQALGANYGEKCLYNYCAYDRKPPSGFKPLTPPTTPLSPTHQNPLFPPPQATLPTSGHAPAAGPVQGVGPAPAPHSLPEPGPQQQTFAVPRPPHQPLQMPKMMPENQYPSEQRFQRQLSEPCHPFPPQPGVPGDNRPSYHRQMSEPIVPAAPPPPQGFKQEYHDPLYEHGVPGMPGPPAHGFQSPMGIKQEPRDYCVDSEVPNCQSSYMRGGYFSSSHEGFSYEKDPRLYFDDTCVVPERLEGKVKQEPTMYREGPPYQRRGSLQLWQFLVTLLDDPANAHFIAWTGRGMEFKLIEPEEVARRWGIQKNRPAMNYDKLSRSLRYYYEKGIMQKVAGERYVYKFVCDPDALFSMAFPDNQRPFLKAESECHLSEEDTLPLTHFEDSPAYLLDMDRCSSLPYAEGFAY
# Sequence of ETV6 (P41212 whole entry): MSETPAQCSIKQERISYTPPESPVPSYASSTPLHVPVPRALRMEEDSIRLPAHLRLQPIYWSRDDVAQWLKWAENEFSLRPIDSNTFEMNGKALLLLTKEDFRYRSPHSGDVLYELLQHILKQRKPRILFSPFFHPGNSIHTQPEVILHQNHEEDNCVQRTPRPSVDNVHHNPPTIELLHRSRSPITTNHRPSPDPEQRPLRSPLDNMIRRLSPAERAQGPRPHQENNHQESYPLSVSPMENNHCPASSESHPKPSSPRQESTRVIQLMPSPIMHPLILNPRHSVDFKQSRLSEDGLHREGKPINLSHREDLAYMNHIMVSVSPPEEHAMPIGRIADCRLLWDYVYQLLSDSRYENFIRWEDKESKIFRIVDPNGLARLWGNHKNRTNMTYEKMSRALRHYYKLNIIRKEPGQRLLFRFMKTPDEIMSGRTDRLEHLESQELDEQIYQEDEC
sequence,measurement,setting,value
TCCGCA,binding signal,FEV,"1.91 fold enrichment (6-mer frequency, TF over GST control)"
same,binding signal,ETV5,"2.24 fold enrichment (6-mer frequency, TF over GST control)"
same,binding signal,HSF1,"1.21 fold enrichment (6-mer frequency, TF over GST control)"
same,binding signal,SPIC,"2.46 fold enrichment (6-mer frequency, TF over GST control)"
same,binding signal,ELF4,"1.98 fold enrichment (6-mer frequency, TF over GST control)"
same,binding signal,ELK4,"1.76 fold enrichment (6-mer frequency, TF over GST control)"
same,binding signal,ETV2,"1.98 fold enrichment (6-mer frequency, TF over GST control)"
same,binding signal,ELF3,"2.22 fold enrichment (6-mer frequency, TF over GST control)"
same,binding signal,CRX,"1.35 fold enrichment (6-mer frequency, TF over GST control)"
same,binding signal,ETV1,"2.15 fold enrichment (6-mer frequency, TF over GST control)"
same,binding signal,ERF,"1.95 fold enrichment (6-mer frequency, TF over GST control)"
same,binding signal,ETV3L,"2.08 fold enrichment (6-mer frequency, TF over GST control)"
same,binding signal,ETS2,"2.26 fold enrichment (6-mer frequency, TF over GST control)"
same,binding signal,SPDEF,"2.24 fold enrichment (6-mer frequency, TF over GST control)"
same,binding signal,ETV7,"1.98 fold enrichment (6-mer frequency, TF over GST control)"
same,binding signal,ELF5,"2.61 fold enrichment (6-mer frequency, TF over GST control)"
same,binding signal,ETV3,"2.27 fold enrichment (6-mer frequency, TF over GST control)"
same,binding signal,ETV6,"2.18 fold enrichment (6-mer frequency, TF over GST control)"
